This is an account of results in PubChem BioAssay (Tox21).

Records with an inconclusive call do not appear. Values without a mark were called inactive. Calls of active or inactive are those of the source. Calls follow the shape of the dose curve; as a rule, active = well fitted cell-killing curve with a large enough effect in the repeat runs; inconclusive = weak or mixed curves, or effect the other way; inactive = flat fitted curve, though single readings scatter.

Test [1] can be described thus: cAMP Responsive Elements (CRE) small molecule antagonists, cell-based qHTS assay: qHTS cell viability counter screen (AID 2060913). Also: nearly all actives have a fitted effect of over 40% in size. In a few lines:
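Cytotoxicity counter screen multiplexed with the CRE-bla antagonist read: HEK293T cells in DMEM with dialyzed FBS and 25 mM HEPES were treated 3 hrs under 0.25 uM final NKH477, then viability measured by CellTiter-Glo luminescence.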
In general terms: In qHTS, concentration-response curves come from the screen itself.

Test [2] is described as follows: cAMP Responsive Elements (CRE) small molecule agonists, cell-based qHTS assay: qHTS cell viability counter screen (AID 2060914). Also: nearly all actives have a fitted effect of over 50% in size. In a few lines:
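In the same wells as the reporter read, viability of CRE-bla HEK 293T cells was quantified by CellTiter-Glo luminescence after a 3 h compound exposure.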
% is scaled to controls: 0 for no effect and ±100 for the full control effect; potency is read from the fitted curve at half-maximal effect.

As for `CCCOC(OCCC)OCCC`, the Potency result in test [1] and in test [2] was “inactive” each time.

In the case of `CC(=O)OC(C)(C)Cc1ccccc1`, the Potency result in test [1] and in test [2] was “inactive” each time.

For the molecule `COc1ccc(CN(CCN(C)C)c2ccccn2)cc1`, the Potency entry in test [1] and in test [2] was “inactive” in each case.

For `CC(=O)CCC(=O)O`, the Potency entry in test [1] and in test [2] was “inactive” in each case.

`Cc1ccncc1`: the Potency result in test [1] and in test [2] was “inactive” throughout.

For the molecule `Cn1cnc2c(=O)[nH]c(N)nc21`, the Potency entry in test [1] and in test [2] was “inactive” each time.

Consider `CCCCCCCCCC=O`, for which the Potency result in test [1] and in test [2] was “inactive” each time.

As for `C=C[Si](C)(C)O[Si](C)(C)C=C`, the Potency result in test [1] and in test [2] was “inactive” each time.

On to `O=C1CCCc2c(O)cccc21`, for which the Potency result in test [1] and in test [2] was “inactive” in each case.

In the case of `CC(O)CC(C)(C)O` (centres undefined), the Potency result in test [1] and in test [2] was “inactive” throughout.

As to `CCCCCCCCCCCCc1ccc(O)cc1`, the Potency in test [1] and in test [2] was 61.1 µM (active) throughout.

As for `COC(=O)/C=C(/C)N`, the Potency result in test [1] and in test [2] was “inactive” throughout.

For `NNC(=O)CCCCC(=O)NN`, the Potency result in test [1] and in test [2] was “inactive” each time.

On to `N[C@@H](CCC(=O)O)C(=O)O`, for which the Potency entry in test [1] and in test [2] was “inactive” in each case.

In the case of `OCCO`, the Potency result in test [1] and in test [2] was “inactive” each time.

On to `Nc1ccc([N+](=O)[O-])c(N)c1`, for which the Potency entry in test [1] and in test [2] was “inactive” each time.

Regarding `NC(=O)NC(N)=O`, the Potency result in test [1] and in test [2] was “inactive” throughout.

Take `O=C(O)C(S)C(S)C(=O)O` (centres undefined): the Potency entry in test [1] and in test [2] was “inactive” each time.

Turning to `C[C@H](N)[C@H](O)c1cccc(O)c1`, the Potency entry in test [1] and in test [2] was “inactive” each time.

For `O=P(O)(O)OCC(O)CO` (centres undefined), the Potency result in test [1] and in test [2] was “inactive” in each case.

`CC(O)C(CO)C(C)O` (centres undefined): the Potency result in test [1] and in test [2] was “inactive” each time.

With `O=C[C@H](O)[C@@H](O)[C@H](O)[C@H](O)CO`, the Potency entry in test [1] and in test [2] was “inactive” each time.

Take `CN1CCN(CC(=O)N2c3ccccc3C(=O)Nc3cccnc32)CC1`: the viability change, negative = cytotoxic in test [1] was 8.13% [at 8.39 µM]. The activity change, negative = cytotoxicity in test [2] is 0.984% [at 8.39 µM].

As for `O=S(=O)(O)CC(O)CCl` (centres undefined), the Potency result in test [1] and in test [2] was “inactive” in each case.

Consider `O=C(Oc1ccccc1)c1ccccc1C(=O)Oc1ccccc1`, for which the Potency result in test [1] and in test [2] was “inactive” in each case.

As to `N=C(N)S(=O)O`, the Potency result in test [1] and in test [2] was “inactive” throughout.

In the case of `Cc1ccccc1C(=O)O`, the Potency result in test [1] and in test [2] was “inactive” in each case.

For the molecule `BrCCOc1ccccc1`, the Potency result in test [1] and in test [2] was “inactive” throughout.

For `CC(C)(CCC(=O)O)C(=O)O`, the Potency result in test [1] and in test [2] was “inactive” throughout.

For the molecule `Cc1cccc(Br)c1`, the Potency result in test [1] and in test [2] was “inactive” throughout.

As to `Cc1c(C(N)=O)cc([N+](=O)[O-])cc1[N+](=O)[O-]`, the Potency entry in test [1] and in test [2] was “inactive” throughout.

For the molecule `Cn1c([N+](=O)[O-])cnc1COC(N)=O`, the Potency result in test [1] and in test [2] was “inactive” in each case.

`O=C(Nc1ccc(Cl)cc1)Nc1ccc(Cl)c(Cl)c1`: the Potency result in test [1] and in test [2] was “inactive” in each case.

Take `Cc1ccc2c(c1[N+](=O)[O-])C(=O)c1ccccc1C2=O`: the Potency entry in test [1] and in test [2] was “inactive” in each case.

For the molecule `Cc1ccc(C(=O)O)cc1[N+](=O)[O-]`, the Potency entry in test [1] and in test [2] was “inactive” each time.

As for `COC(=O)Nc1nc2ccc(S(=O)c3ccccc3)cc2[nH]1` (centres undefined), the Potency result in test [1] and in test [2] was “inactive” in each case.

Consider `Cc1nc(-c2ccc(OCC(C)C)c(C#N)c2)sc1C(=O)O`, for which the Potency result in test [1] and in test [2] was “inactive” in each case.

Consider `C=CCOc1nc(OCC=C)nc(OCC=C)n1`, for which the Potency result in test [1] and in test [2] was “inactive” in each case.

In the case of `CN(C)CCn1nnnc1SCC1=C(C(=O)O)N2C(=O)[C@@H](NC(=O)Cc3csc(N)n3)[C@H]2SC1`, the Potency entry in test [1] and in test [2] was “inactive” in each case.

`CC(CO)c1ccccc1` (centres undefined): the Potency result in test [1] and in test [2] was “inactive” throughout.

As for `CC(C)(C)C(=O)O`, the Potency entry in test [1] and in test [2] was “inactive” throughout.

In the case of `O=c1[nH]c2ccccc2c(=O)n1CCCl`, the Potency entry in test [1] and in test [2] was “inactive” throughout.

Regarding `CC1=CC(C)C(C=O)C(C)C1` (centres undefined), the Potency entry in test [1] and in test [2] was “inactive” in each case.

Turning to `CCCCCCCCCCCCCCCCCC#N`, the Potency entry in test [1] and in test [2] was “inactive” in each case.

For `C[C@@]12CCC[C@H]1[C@@H]1CC[C@H]3C[C@@H](O)CC[C@]3(C)[C@H]1CC2`, the Potency result in test [1] and in test [2] was “inactive” throughout.

As to `CC(C)(C)NCC(O)COc1ccccc1OCC1CCCO1` (centres undefined), the Potency result in test [1] and in test [2] was “inactive” throughout.

In the case of `c1ccc2cc3c4ccccc4c4ccccc4c3cc2c1`, the Potency entry in test [1] and in test [2] was “inactive” in each case.

`O=C1C(O)=C(O)C(=O)C(O)=C1O`: the Potency result in test [1] and in test [2] was “inactive” in each case.

Regarding `N#Cc1ccc(CC(=O)c2cccc(C(F)(F)F)c2)cc1`, the Potency entry in test [1] and in test [2] was “inactive” in each case.

As for `CCCCCCCCCCCC(=O)Cl`, the Potency result in test [1] and in test [2] was “inactive” in each case.

For the molecule `CCCCCCCCCCCCCCCC(=O)OC`, the viability change, negative = cytotoxic in test [1] is 14.8% [at 18.9 µM]. Further, the activity change, negative = cytotoxicity in test [2] was -20.6% [at 18.9 µM].

In the case of `C#CCN[C@@H]1CCc2ccccc21`, the Potency entry in test [1] and in test [2] was “inactive” each time.

For the molecule `O=C(CCOCCOCCOCCOCCC(=O)Nc1c(I)cc(I)c(C(=O)O)c1I)Nc1c(I)cc(I)c(C(=O)O)c1I`, the Potency entry in test [1] and in test [2] was “inactive” in each case.

Turning to `Nc1ccc([N+](=O)[O-])c(C(F)(F)F)c1`, the Potency entry in test [1] and in test [2] was “inactive” in each case.

`CCC(Cl)CCC(Cl)C(Cl)CC(Cl)C(Cl)C(Cl)CCl` (centres undefined): the Potency entry in test [1] and in test [2] was “inactive” each time.

In the case of `Cc1coc2ccccc2c1=O`, the Potency result in test [1] and in test [2] was “inactive” in each case.

In the case of `OCC(CO)N[C@H]1C[C@](O)(CO)[C@@H](O)[C@H](O)[C@H]1O`, the Potency result in test [1] and in test [2] was “inactive” in each case.
